Measurements reported in PubChem BioAssay AID619 (University of Pittsburgh Molecular Library Screening Center, 2007).
In all, about 97,000 compounds went through this assay and about 520 (0.54%) were called active.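 Rule for the calls: active = inhibition of 50% or more in the single-concentration screen; inactive = inhibition below 50%.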 For the sample, actives were picked, then their nearest neighbours and some compounds at random.

Target: Serine/threonine-protein kinase PLK1 (Homo sapiens) (UniProt P53350)
Experiment: human PLK1 kinase inhibitors, primary screen, biochemical, TR-FRET (AID 619);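 note: 0% = DMSO max control and 100% = H-89 dihydrochloride min control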
Conditions: recombinant PLK1 kinase, TR-FRET peptide phosphorylation; at 10 µM; hits give high values

Chain of Serine/threonine-protein kinase PLK1 (Homo sapiens) (P53350 whole entry, looked up): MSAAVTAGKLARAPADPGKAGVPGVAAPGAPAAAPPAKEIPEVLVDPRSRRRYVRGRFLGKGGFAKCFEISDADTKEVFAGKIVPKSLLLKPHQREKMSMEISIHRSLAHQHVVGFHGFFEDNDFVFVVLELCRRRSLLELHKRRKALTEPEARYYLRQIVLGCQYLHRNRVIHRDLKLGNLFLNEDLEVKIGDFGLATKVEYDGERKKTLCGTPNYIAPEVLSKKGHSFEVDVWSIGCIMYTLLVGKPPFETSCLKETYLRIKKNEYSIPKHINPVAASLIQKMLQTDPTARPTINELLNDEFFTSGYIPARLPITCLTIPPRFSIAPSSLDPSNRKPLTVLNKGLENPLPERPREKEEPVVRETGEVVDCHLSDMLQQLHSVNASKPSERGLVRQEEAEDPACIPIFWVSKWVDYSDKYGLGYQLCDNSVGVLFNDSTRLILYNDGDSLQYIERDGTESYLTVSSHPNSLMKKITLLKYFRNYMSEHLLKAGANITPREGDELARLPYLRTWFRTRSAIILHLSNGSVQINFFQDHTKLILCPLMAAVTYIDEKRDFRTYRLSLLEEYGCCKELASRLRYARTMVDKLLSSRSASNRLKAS

inhibition, inactive:
COc1ccc(NCc2nnc(SCc3ccccc3)n2-c2ccc(OC)cc2)cc1 -14.5%
CCOC(=O)N1CCC(N(CCOC)C(=O)Nc2ccc(C)c(C)c2)CC1 -7.06%
COC(=O)C1=C(C)N=C2SC(C)C(=O)N2C1/C=C/c1ccccc1 (stereo not drawn) -12.6%
Cc1ccc(-n2c(=O)cc(N3CCN(Cc4ccccc4)CC3)[nH]c2=O)cc1 -1.26%
Fc1ccc(N2N=C(c3cccs3)CC2c2ccco2)c(F)c1 (stereo not drawn) -0.33%
C=CCn1c(SCc2c(C(=O)OC)sc(N)c2C(=O)OC)nnc1-c1ccc(Cl)cc1 0.32%
Cc1cccc(S(=O)(=O)CC(=O)Nc2nc(-c3ccccc3)cs2)c1 -1.62%
COc1ccc(Nc2nc(Cl)nc(NCc3ccco3)n2)cc1 -10.4%
CCOc1ccccc1C1CC(c2ccc(Cl)cc2)Nc2nc(N)nn21 (stereo not drawn) -12.7%
COc1ccc2[nH]cc(/C=C(/C#N)S(=O)(=O)c3ccccc3)c2c1 0.68%
O=C(NCCCN1CCOCC1)c1cc2c(s1)CCC2 12.4%
CC(C)=CC(=O)Nc1nnc(-c2ccc(F)cc2)s1 -17.5%
Cc1ccc(C(=O)NCCNS(=O)(=O)c2ccccc2)cc1 -5.51%
COC(=O)c1ccc(CSc2nnc(NC(C)C)s2)cc1 -15%
Cc1ccc(NC(=O)c2ccc(CSc3ncnc4nc[nH]c34)cc2)c(C)c1 27.2%
COc1ccc(C2Nc3ccccc3C(=O)N2Cc2ccccc2)cc1Cn1nnc2ccccc21 (stereo not drawn) -11.2%
CC(C)C[C@@H](N)c1nnc(SCC(=O)c2ccc(Cl)cc2)o1 -3.08%
O=S(=O)(c1cnccc1N1CCN(/N=C/c2ccc(Br)cc2)CC1)N1CCCCC1 -2.5%
COC(=O)CNS(=O)(=O)c1ccc(OC)cc1 -2.7%
COc1cccc(/C=N/NC(=O)C(=O)N2CCCC2)c1 -9.34%
CCCc1nnc(NC(=O)c2cccs2)s1 -6.49%
O=c1[nH]c(CCl)nc2cc(-c3ccc(Cl)cc3)sc12 -15.1%
CCC(C)Sc1nnc(-c2c[nH]c3ccccc23)n1CCOC (stereo not drawn) -10.2%
CC(=O)c1cn(CCCCCCCCCCn2cc(C(C)=O)c(=O)[nH]c2=O)c(=O)[nH]c1=O -6.55%
CCN(CC)Cc1cc(C(C)=O)ccc1O -5.02%
Cc1ccc(-n2c(CNc3ccc(F)cc3)nnc2SCC(=O)N2CCOCC2)cc1 -8.34%
COCCCNC(=O)CN1CCN(Cc2ccccc2Cl)C1=O -2.49%
Cc1cccc(N(CC(=O)N2CCOCC2)S(C)(=O)=O)c1 -16.7%
Cc1c(Nc2nc3ccccc3nc2NS(=O)(=O)c2cccs2)c(=O)n(-c2ccccc2)n1C -2.91%
Cc1ccc(CS(=O)(=O)CCC(=O)NC2CC2)cc1 -7.25%
CCc1c(C)nc2cc(C)[nH]n2c1=O -1.93%
CCCCNc1nc2c(c(=O)[nH]c(=O)n2C)n1CCOc1ccccc1 -13.6%
Cc1ccc(S(=O)(=O)c2c(COC(=O)c3cccc(Cl)c3)c(-c3ccccc3)nn2C)cc1 3.59%
CCN1C(=O)/C(=C2/Sc3ccc(OC)cc3N2C)SC1=Nc1ccc(C)cc1 -9.58%
Cc1ccc(S(=O)(=O)NCC(=O)N2CCN(c3ccccn3)CC2)cc1 -12%
COc1ccc2ccccc2c1CNCc1ccccn1 -6.16%
Cc1oc2nc(SCC(=O)NCc3cccnc3)nc(N)c2c1C 5.49%
CCc1ccc2c(c1)cc(CN(C(=S)Nc1ccccc1Cl)C1CC1)c1nnnn12 -115%
C=CCn1c(SCC(=O)c2c(N)n(C)c(=O)n(C)c2=O)nc2sc(CC)cc2c1=O -9.06%
CCc1ccccc1NC(=O)c1cccs1 -6.58%
O=C(c1ccc(F)cc1)c1c[nH]c(C(=O)NCc2cccnc2)c1 3.12%
Cc1cc(C)c2c3c(sc2n1)C(c1ccccc1)C(C#N)=C(N)O3 (stereo not drawn) -9.36%
COc1cc(OC)c(-n2c(C)cc(C=O)c2C)cc1Cl -6.8%
CC1C/C(=N/NC(=O)c2cccs2)CC(C)(C)C1 (stereo not drawn) -10.1%
CCOC(=O)c1ccc2c(c1)nc(SCC(=O)NC(C)C)n2CC -12.9%
CCCSc1nc2c(c(=O)n(C)c(=O)n2C)n1Cc1ccc(C)cc1 6.87%
CC(=O)c1ccc(OCCN2CCOCC2)cc1 -17.4%
CC(=O)C1=C(C)NC(=O)NC1c1cc(Br)ccc1OCC#N (stereo not drawn) -9.62%
COc1cc(OC)cc(-c2cc3nc(C4CCN(C(=O)OC(C)(C)C)CC4)cc(=O)n3[nH]2)c1 -8.81%
Cc1cccc(N2C(=O)C3C(c4ccccc4)OC4(C(=O)c5ccccc5C4=O)C3C2=O)c1 (stereo not drawn) -6.04%
Cc1ccccc1OCc1nnc(SCC(=O)N2c3ccccc3Sc3ccc(Cl)cc32)o1 3.98%
O=C(Nc1ccccc1Cl)O/N=C(/c1ccccc1)c1ccccn1 -2.38%
Cn1nc(C(F)(F)F)c(C(=O)Nc2cccc(C(F)(F)F)c2)c1SCc1ccc(Cl)cc1 -9.84%
Cc1nc2nc(C)c(CCC(=O)N3CCN(c4ccccc4)CC3)c(C)n2n1 4.83%
CN(C)/C=C(\C#N)C(=O)c1cccnc1Oc1ccc(F)cc1F -4.48%
CCN(CC)CCNc1ccc(Cl)cc1[N+](=O)[O-] -12.3%
CCOc1ccc(CN(Cc2ccco2)S(=O)(=O)c2ccc(-n3cnnn3)c(OC)c2)cc1 -4.62%
Cn1nc(-c2ccccc2)c(CSc2cccc(Cl)c2)c1Cl -5.77%
CN1/C(=C\C=C2\N=C(c3ccc(F)cc3)OC2=O)C(C)(C)c2ccccc21 -25.2%
COc1ccc(Oc2coc3cc(OC(=O)c4cncc(Br)c4)ccc3c2=O)cc1 -8.95%
CCOC(=O)N1CCN(S(=O)(=O)c2ccc(C(=O)Nc3ccc(F)cc3F)cc2)CC1 -7.78%
COc1ccc(-c2nnc(SCC(=O)NC3CCCCC3)o2)cc1OC -12.8%
CS(=O)(=O)n1nc(-c2ccccc2)nc1NCc1ccco1 -17.7%
CC/C(=N/Nc1ccccc1)c1cnnc(SC)n1 -14.3%
COc1ccc(NC(=O)Cn2nnc(C(=O)NCCc3ccc(OC)c(OC)c3)c2N)cc1 -3.12%
COCc1nnc(NC(=O)CS(=O)(=O)Cc2ccccc2)s1 -4.96%
CN(C)/C=C/C(=O)c1ccccc1F -7.63%
CC(C)(C)N1CC(c2nc3ccccc3n2Cc2ccc(F)cc2)CC1=O (stereo not drawn) -8.27%
CCCc1nc2scc(-c3ccc(C)cc3)c2c(=O)n1N 5.26%
CC1CCN(c2ccc(S(=O)(=O)Nc3cc(C(=O)O)cc(C(=O)O)c3)cc2[N+](=O)[O-])CC1 -8.56%
CCC(C)(C)n1nnnc1CN1CCN(c2nc3ccc(C)cc3cc2C#N)CC1 -9.44%
COc1ccc(-n2c(SCC(=O)NCc3ccco3)nnc2-c2c[nH]c3ccccc23)cc1 -3.5%
Cc1ccc(C(=O)N/C(=C/C=C/c2ccccc2)C(=O)NCc2ccco2)cc1 -5.76%
COC(=O)/C=C/C(=O)NCc1ccco1 -9.17%
CCCC(=O)C1CCN(Cc2ccccc2)CC1 -5.07%
O=C(CO/N=C/c1ccccc1O)NNC(=O)c1ccccc1Cl -11.5%
Cc1c(Cl)c([N+](=O)[O-])nn1Cc1ccc(C(=O)N/N=C\c2cc(Cl)ccc2O)o1 -11.3%
Oc1ccc(-c2onc3ccc(Cl)cc23)cc1 7.69%
Cc1cc(S(=O)(=O)NC2CCCCC2)ccc1OCC(=O)NCc1cccnc1 -6.44%
COc1ccc(CCN2C(=O)C3CC=C(C)CC3C2=O)cc1OC (stereo not drawn) -10.2%
C/C(=N/NC(=O)c1ccc(NC(=O)c2ccc(F)cc2)cc1)c1ccccc1 -9.91%
Cc1ccccc1CSCCNC(=O)c1ccc(Cl)c(S(=O)(=O)N2CCOCC2)c1 -1.84%
C=CCn1c(Cn2nnc3ccccc32)nnc1SCC(=O)N/N=C/c1cc(Br)cc(OC)c1O -6.54%
O=C(CNC(=O)Cc1ccccc1)NCC(=O)OCC(=O)c1ccccc1Cl -4.92%
COc1ccc(CC(=O)Nc2sc(Cc3ccccc3)c(C)c2C(N)=O)cc1 -12%
Cc1ccc(S(=O)(=O)N(C)CC(=O)NC2CCCC2)cc1 -5.15%

inhibition, active:
CCc1nnc(NC(=O)c2cccs2)s1 60.3%
CC1CSc2nnc(CCc3ccccc3)n21 (stereo not drawn) 85.2%
Cc1ccccc1CSCCNC(=O)c1ccc(N(C)S(=O)(=O)c2ccccc2)cc1 57.1%
CC1CN(c2cc(=O)n(Cc3ccc(F)cc3)c(=O)[nH]2)CC(C)O1 (stereo not drawn) 70.7%
Cc1ccc(-c2nc(CS(=O)CC(=O)NC3CCCC3)c(C)o2)cc1 (stereo not drawn) 62.6%
O=C(CCS(=O)(=O)c1ccccc1)Nc1nc2c(s1)CCCC2 68.7%
Cc1ccc(-c2nc(CS(=O)CC(=O)N3CCN(c4ncccn4)CC3)c(C)o2)cc1 (stereo not drawn) 68.5%
